{"source": "the supplement of paper PMC6411743", "note": "± gives the standard deviation of the averaged measurements. Of roughly 6,500 targets only a part is listed; those with the largest changes were picked by preference."}
{"compound": "Nc1ncnc2c1ncn2[C@@H]1O[C@H](COP(=O)(O)OP(=O)(O)OP(=O)(O)O)[C@@H](O)[C@H]1O [adenosine triphosphate]", "assay": "NP40-soluble protein abundance relative to vehicle (solubility fold change) (ratio); higher = more soluble protein in presence of ATP", "settings": "concentration: 6mM", "how_it_was_run": "(§1)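 Values are fold changes against the detergent-processed vehicle, based on vsn-normalised intensities. Jurkat crude lysate was treated at eight concentrations from 0.1 to 10 mM (10 min at room temperature, then 3 min at 37 °C), solubilised with 0.8% NP40 and benzonase, ultracentrifuged and analysed by TMT-labelled LC-MS/MS over three independent experiments.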"}
{"target": "ARL3 (UniProt P36405)", "sequence (P36405 whole entry)": "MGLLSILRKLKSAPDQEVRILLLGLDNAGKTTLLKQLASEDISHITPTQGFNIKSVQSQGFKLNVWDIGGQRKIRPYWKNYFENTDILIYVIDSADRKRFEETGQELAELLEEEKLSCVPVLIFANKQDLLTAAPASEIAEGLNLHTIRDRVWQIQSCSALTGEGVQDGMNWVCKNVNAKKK", "NP40-soluble protein abundance": "0.926 ± 0.066"}
{"target": "UniProt P25398", "NP40-soluble protein abundance": "0.817 ± 0.087"}
{"target": "SRM (UniProt P19623)", "sequence (P19623 whole entry)": "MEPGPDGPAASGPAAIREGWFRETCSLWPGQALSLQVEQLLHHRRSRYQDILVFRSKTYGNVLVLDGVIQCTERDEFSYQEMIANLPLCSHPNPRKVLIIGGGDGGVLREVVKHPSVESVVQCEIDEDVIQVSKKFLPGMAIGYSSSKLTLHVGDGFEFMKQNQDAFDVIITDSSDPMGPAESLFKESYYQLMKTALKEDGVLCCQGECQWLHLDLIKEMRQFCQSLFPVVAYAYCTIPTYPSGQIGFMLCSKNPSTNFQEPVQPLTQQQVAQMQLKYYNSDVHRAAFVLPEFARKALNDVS", "NP40-soluble protein abundance": "0.929 ± 0.12"}
{"target": "SFPQ (UniProt P23246)", "sequence (P23246 whole entry)": "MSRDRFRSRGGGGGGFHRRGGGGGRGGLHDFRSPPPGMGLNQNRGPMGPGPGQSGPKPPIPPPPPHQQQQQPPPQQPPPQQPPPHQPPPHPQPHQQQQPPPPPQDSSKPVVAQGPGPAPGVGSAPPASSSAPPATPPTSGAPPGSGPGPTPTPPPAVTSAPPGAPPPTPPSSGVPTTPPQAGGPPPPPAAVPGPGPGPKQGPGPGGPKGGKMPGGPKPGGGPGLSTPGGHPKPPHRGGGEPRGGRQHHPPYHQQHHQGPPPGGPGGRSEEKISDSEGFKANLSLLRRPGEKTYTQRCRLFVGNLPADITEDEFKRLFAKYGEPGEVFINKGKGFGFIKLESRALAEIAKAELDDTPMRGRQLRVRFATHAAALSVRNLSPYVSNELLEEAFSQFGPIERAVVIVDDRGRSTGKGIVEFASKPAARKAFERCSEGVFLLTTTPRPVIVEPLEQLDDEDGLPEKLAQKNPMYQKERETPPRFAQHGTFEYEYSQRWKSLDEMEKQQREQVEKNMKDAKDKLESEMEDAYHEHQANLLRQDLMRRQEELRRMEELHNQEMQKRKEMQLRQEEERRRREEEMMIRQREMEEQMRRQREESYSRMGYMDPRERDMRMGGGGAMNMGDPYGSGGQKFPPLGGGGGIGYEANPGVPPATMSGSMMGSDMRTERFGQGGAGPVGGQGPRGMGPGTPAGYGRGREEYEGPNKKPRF", "NP40-soluble protein abundance": "1.72 ± 0.18"}
{"target": "RFC3 (UniProt P40938)", "sequence (P40938 whole entry)": "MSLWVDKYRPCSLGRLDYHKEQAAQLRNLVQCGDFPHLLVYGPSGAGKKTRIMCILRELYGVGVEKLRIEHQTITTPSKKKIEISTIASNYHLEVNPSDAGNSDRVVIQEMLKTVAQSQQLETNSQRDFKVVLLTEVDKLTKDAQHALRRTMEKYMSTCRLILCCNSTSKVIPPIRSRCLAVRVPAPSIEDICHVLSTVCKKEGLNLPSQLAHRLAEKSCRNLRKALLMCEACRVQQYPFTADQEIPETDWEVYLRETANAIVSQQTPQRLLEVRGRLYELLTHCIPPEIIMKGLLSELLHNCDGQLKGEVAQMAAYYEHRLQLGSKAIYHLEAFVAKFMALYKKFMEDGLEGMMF", "NP40-soluble protein abundance": "1.31 ± 0.039"}
{"target": "PPP2CA (UniProt P67775)", "sequence (P67775 whole entry)": "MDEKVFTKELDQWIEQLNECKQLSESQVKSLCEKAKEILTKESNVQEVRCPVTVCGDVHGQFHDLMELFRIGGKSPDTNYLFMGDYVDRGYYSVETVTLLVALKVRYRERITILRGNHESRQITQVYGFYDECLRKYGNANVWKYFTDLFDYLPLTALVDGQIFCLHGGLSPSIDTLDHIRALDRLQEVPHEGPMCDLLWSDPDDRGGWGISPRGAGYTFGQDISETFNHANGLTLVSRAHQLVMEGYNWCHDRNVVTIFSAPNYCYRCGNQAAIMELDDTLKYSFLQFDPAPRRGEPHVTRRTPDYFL", "NP40-soluble protein abundance": "0.962 ± 0.033"}
{"target": "LSM11 (UniProt P83369)", "sequence (P83369 whole entry)": "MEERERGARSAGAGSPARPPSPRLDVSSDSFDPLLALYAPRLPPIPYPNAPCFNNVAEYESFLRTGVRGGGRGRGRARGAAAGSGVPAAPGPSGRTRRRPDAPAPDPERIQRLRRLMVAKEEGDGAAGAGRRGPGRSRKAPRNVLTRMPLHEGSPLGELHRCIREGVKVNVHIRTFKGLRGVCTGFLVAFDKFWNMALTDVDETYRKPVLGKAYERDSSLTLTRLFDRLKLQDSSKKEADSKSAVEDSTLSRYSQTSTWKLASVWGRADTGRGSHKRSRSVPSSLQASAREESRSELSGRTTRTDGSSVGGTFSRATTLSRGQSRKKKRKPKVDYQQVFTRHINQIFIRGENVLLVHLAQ", "NP40-soluble protein abundance": "1.62 ± 0.32"}
{"target": "PRPF6 (UniProt O94906)", "sequence (O94906 whole entry)": "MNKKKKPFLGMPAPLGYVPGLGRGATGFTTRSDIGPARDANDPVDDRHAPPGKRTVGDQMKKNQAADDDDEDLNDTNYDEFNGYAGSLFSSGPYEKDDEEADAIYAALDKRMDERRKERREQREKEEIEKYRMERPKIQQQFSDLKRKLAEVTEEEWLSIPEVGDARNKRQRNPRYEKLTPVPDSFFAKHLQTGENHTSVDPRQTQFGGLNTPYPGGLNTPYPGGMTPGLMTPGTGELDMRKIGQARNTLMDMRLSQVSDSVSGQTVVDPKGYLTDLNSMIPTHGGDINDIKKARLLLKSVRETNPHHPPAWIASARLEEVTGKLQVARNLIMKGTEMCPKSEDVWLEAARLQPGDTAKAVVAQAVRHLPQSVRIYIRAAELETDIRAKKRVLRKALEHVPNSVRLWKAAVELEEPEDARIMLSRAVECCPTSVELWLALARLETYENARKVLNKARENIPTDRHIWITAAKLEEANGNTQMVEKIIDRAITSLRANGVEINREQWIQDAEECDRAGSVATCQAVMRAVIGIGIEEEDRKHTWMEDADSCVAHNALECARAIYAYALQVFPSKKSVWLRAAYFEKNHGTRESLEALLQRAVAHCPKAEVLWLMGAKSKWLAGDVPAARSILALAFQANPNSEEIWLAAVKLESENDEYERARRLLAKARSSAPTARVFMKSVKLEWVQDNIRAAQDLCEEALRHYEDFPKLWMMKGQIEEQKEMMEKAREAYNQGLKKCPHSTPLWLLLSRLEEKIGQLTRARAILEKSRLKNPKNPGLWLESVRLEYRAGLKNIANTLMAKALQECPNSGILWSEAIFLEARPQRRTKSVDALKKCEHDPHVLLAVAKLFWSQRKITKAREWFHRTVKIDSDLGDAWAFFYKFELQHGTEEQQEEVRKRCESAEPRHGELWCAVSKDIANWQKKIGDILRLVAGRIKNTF", "NP40-soluble protein abundance": "1.97 ± 0.2"}
{"target": "GALT (UniProt P07902)", "sequence (P07902 whole entry)": "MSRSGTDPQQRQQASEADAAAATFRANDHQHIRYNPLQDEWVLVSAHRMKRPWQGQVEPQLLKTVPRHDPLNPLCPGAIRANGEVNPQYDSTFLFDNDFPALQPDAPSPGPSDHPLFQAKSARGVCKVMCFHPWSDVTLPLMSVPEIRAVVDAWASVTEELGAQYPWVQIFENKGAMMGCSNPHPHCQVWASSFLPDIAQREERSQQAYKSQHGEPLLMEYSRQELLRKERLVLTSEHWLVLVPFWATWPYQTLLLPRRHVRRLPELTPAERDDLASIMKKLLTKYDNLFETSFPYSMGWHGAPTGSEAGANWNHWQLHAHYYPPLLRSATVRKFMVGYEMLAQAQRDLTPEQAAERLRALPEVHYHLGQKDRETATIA", "NP40-soluble protein abundance": "0.9753 ± 0.0077"}
{"target": "UniProt P49761|P49761-1|P49761-3", "sequence (P49761 whole entry, looked up)": "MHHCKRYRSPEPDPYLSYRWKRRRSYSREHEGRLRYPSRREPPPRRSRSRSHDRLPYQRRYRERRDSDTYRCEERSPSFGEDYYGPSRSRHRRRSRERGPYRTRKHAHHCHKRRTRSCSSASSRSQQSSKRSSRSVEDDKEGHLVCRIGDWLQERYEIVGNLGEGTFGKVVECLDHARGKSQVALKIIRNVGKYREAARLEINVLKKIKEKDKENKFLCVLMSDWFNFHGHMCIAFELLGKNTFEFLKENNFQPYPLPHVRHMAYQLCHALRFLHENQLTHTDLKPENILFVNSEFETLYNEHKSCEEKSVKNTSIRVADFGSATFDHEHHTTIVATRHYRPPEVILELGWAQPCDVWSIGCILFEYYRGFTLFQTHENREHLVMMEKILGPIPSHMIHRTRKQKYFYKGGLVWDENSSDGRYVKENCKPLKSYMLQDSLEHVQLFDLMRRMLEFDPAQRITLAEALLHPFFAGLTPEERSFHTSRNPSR", "NP40-soluble protein abundance": "1.43 ± 0.13"}
{"target": "MTHFD2 (UniProt P13995)", "sequence (P13995 whole entry)": "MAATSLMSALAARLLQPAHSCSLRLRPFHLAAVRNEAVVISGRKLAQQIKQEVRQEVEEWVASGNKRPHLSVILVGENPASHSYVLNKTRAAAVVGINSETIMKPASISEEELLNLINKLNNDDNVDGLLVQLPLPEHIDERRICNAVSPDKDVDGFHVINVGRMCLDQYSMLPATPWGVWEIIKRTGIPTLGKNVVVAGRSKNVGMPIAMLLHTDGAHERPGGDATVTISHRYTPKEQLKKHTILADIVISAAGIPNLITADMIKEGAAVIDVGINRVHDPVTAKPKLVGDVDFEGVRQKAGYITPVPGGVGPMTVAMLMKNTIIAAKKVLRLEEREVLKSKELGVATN", "NP40-soluble protein abundance": "1.01 ± 0.043"}
{"target": "GAA (UniProt P10253)", "NP40-soluble protein abundance": "0.972 ± 0.015"}
{"target": "UniProt P12268|H0Y4R1", "NP40-soluble protein abundance": "0.745 ± 0.14"}
{"target": "UniProt P50750-2|P50750", "NP40-soluble protein abundance": "1.47 ± 0.13"}
{"target": "UniProt P50213|H0YLF8", "sequence (P50213 whole entry, one chain of several)": "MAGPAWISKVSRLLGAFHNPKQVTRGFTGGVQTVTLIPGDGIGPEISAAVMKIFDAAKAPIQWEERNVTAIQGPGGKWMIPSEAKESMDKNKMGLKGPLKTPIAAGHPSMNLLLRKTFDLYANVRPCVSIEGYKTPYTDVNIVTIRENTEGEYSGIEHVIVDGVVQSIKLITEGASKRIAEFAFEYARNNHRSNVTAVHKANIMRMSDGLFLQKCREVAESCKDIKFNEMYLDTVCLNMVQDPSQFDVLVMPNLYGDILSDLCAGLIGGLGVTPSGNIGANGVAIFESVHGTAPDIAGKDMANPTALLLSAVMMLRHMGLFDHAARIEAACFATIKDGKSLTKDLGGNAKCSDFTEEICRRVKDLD", "NP40-soluble protein abundance": "0.95 ± 0.058"}
{"target": "UniProt P62854", "NP40-soluble protein abundance": "0.809 ± 0.13"}
{"target": "PPT1 (UniProt P50897)", "NP40-soluble protein abundance": "0.957 ± 0.035"}
{"target": "HMGN1 (UniProt P05114)", "sequence (P05114 whole entry)": "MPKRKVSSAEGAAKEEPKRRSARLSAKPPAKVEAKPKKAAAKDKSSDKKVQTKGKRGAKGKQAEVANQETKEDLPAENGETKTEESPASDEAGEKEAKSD", "NP40-soluble protein abundance": "1.88 ± 0.89"}
{"target": "UniProt O75400|O75400-2", "NP40-soluble protein abundance": "2.14 ± 0.13"}
{"target": "C1QBP (UniProt Q07021)", "NP40-soluble protein abundance": "0.585 ± 0.18"}
{"target": "DDX58 (UniProt O95786)", "NP40-soluble protein abundance": "0.978 ± 0.078"}
{"target": "UniProt P63218", "sequence (P63218 whole entry)": "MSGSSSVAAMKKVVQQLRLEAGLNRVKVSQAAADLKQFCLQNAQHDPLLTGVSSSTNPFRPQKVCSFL", "NP40-soluble protein abundance": "0.72 ± 0.12"}
{"target": "GCSH (UniProt P23434)", "NP40-soluble protein abundance": "1.03 ± 0.05"}
{"target": "TOP1 (UniProt P11387)", "NP40-soluble protein abundance": "1.42 ± 0.035"}
{"target": "JAK1 (UniProt P23458)", "NP40-soluble protein abundance": "1.16 ± 0.043"}
{"target": "AP3M2 (UniProt P53677)", "NP40-soluble protein abundance": "1.02 ± 0.047"}
{"target": "HSPA4L (UniProt O95757)", "NP40-soluble protein abundance": "0.987 ± 0.018"}
{"target": "MRPS25 (UniProt P82663)", "NP40-soluble protein abundance": "0.881 ± 0.09"}
{"target": "CRTAP (UniProt O75718)", "NP40-soluble protein abundance": "1.19 ± 0.034"}
{"target": "UniProt P08621|P08621-2", "NP40-soluble protein abundance": "1.74 ± 0.096"}
{"compound": "Nc1ncnc2c1ncn2[C@@H]1O[C@H](COP(=O)(O)OP(=O)(O)OP(=O)(O)O)[C@@H](O)[C@H]1O [adenosine triphosphate]", "assay": "NP40-soluble protein abundance relative to vehicle (solubility fold change) (ratio); higher = more soluble protein in presence of ATP", "settings": "concentration: 8mM", "how_it_was_run": "as §1"}
{"target": "ARL3 (UniProt P36405)", "NP40-soluble protein abundance": "0.945 ± 0.037"}
{"target": "UniProt P25398", "NP40-soluble protein abundance": "0.761 ± 0.043"}
{"target": "SRM (UniProt P19623)", "NP40-soluble protein abundance": "0.998 ± 0.071"}
{"target": "SFPQ (UniProt P23246)", "NP40-soluble protein abundance": "1.81 ± 0.11"}
{"target": "RFC3 (UniProt P40938)", "NP40-soluble protein abundance": "1.35 ± 0.061"}
{"target": "PPP2CA (UniProt P67775)", "NP40-soluble protein abundance": "0.9033 ± 0.007"}
{"target": "LSM11 (UniProt P83369)", "NP40-soluble protein abundance": "1.46 ± 0.2"}
{"target": "PRPF6 (UniProt O94906)", "NP40-soluble protein abundance": "2.18 ± 0.15"}
{"target": "GALT (UniProt P07902)", "NP40-soluble protein abundance": "0.935 ± 0.029"}
{"target": "UniProt P49761|P49761-1|P49761-3", "NP40-soluble protein abundance": "1.81 ± 0.23"}
{"target": "MTHFD2 (UniProt P13995)", "NP40-soluble protein abundance": "1.01 ± 0.032"}
{"target": "GAA (UniProt P10253)", "NP40-soluble protein abundance": "0.962 ± 0.055"}
{"target": "UniProt P12268|H0Y4R1", "NP40-soluble protein abundance": "0.636 ± 0.064"}
{"target": "UniProt P50750-2|P50750", "NP40-soluble protein abundance": "1.64 ± 0.058"}
{"target": "UniProt P50213|H0YLF8", "NP40-soluble protein abundance": "0.949 ± 0.057"}
